High-throughput results (PubChem BioAssay)
D2 ag-1 – D2 dopamine receptor (human) agonism. HEK293 T-REx D2 cells, calcium flux agonist mode. activation, % at 2 µM. actives 0.53% (n = 340,000);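 active = activation over 3 SD above normal in the single-dose calcium agonist read, cut at about 30% in these data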; also: 0% is about no effect
Target sequence (P14416 whole entry, looked up): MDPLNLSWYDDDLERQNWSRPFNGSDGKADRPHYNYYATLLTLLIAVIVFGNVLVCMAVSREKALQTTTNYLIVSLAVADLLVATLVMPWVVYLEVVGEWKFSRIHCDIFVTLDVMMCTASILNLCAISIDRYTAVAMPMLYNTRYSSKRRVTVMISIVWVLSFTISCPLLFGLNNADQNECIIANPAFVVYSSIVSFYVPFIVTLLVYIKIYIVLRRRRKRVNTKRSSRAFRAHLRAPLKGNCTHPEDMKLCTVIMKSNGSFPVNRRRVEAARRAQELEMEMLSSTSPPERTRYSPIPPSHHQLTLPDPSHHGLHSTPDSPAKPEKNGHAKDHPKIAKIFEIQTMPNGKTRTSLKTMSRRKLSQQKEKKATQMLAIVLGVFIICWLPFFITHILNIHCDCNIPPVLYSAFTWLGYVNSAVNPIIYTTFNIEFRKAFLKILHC
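Tetracycline-induced HEK293 T-REx cells with force-coupled D2 receptor, plated overnight at 30 C, loaded with no-wash calcium dye. After a 10 s baseline, compound was pin-added and calcium flux read kinetically for 180 s; calcium rises flagged agonists.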
D2 antagonist – antagonists of human D2 dopamine receptor; HEK293 TREx D2 cells, calcium flux, dopamine EC80; inhibition, % at 10 µM; actives 2% (n = 340,000); AID 485344; P14416; in the data active = inhibition above about 30%; inactive = below that, where a call was filed; also: 0% is about no effect
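Calcium mobilization kinetics were recorded at 1 s intervals in tetracycline-induced HEK293 T-REx D2 cells, first for 180 s after compound addition and then 180 s after EC80 dopamine.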
D2 PAM-1 – potentiates the human D2 dopamine receptor allosterically; P14416; DiscoveRx D2 beta-arrestin cells, luminescence, 90 min; 100% = 57 uM dopamine signal; potentiation, % (test concentration not listed); actives 0.23% (n = 360,000); in the data active = potentiation above about 50%; inconclusive = mostly about 30% to 49%
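D2 cells co-treated with compound plus 50 nM dopamine (EC20) for 90 min at 37 deg C to detect potentiation. Beta-arrestin recruitment was read as enzyme-fragment luminescence after 1 h at ambient temperature. Full response was set by 57 uM dopamine.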
D2 PAM-2 – D2 dopamine receptor (human) potentiation; potentiation, % at 10 µM; actives 0.34% (n = 340,000); AID 485347; P14416; HEK293 T-REx D2, calcium flux, EC20 dopamine potentiation;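 active = potentiation over 3 SD above the plate norm, cut at about 30% in these data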; also: 0% is about no effect
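Tetracycline-induced HEK293 T-REx cells force-coupled to calcium signalling expressed D2; compounds were pin-added after a 10 s baseline, read kinetically 180 s, then an EC20 dopamine challenge followed with a further 180 s calcium read.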
D2 ag-2 – activates the human D2 dopamine receptor; P14416; DiscoveRx PathHunter D2 beta-arrestin, luminescence, 90 min; 100% = 57 uM dopamine signal; activation, % (no concentration beside the values); actives 0.084% (n = 360,000); AID 624465; in the data active = activation above about 40%; inconclusive = between about 15% and that limit
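Agonist mode: compounds alone added to overnight-plated D2 PathHunter cells for 90 min at 37 C, with 57 uM final dopamine (EC100) defining full response. Beta-arrestin recruitment detected by chemiluminescent reagent, read after 1 h at ambient temperature.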
Starred values were filed as active, the others as inactive. In the library only some 2.4% were active in any assay of this set; here they are far more common.

What do the screens show for `N/C(=N\OC(=O)c1cccs1)c1ccc(Cl)cc1`?
D2 ag-1: 0; D2 antagonist: -7; D2 PAM-1: inconclusive; D2 PAM-2: -6; D2 ag-2: 50*

How did O=C(CSc1cccc(C(F)(F)F)c1)Nc1ccc(Cl)cc1Cl do in these assays?
D2 ag-1: 0; D2 antagonist: 49*; D2 PAM-1: 9; D2 PAM-2: -9; D2 ag-2: 1

Results for CCN1CCc2c(sc(NC(=O)c3ccc(S(=O)(=O)N(C)c4ccccc4)cc3)c2C(=O)NC)C1 ?
D2 ag-1: 38*; D2 antagonist: 1; D2 PAM-1: -2; D2 PAM-2: 1; D2 ag-2: -7

Results for CCOC(=O)CNC(=O)CSc1ncnc2c1cnn2-c1ccc(C)cc1 ?
D2 ag-1: 0; D2 antagonist: 5; D2 PAM-1: -3; D2 PAM-2: -5; D2 ag-2: 1

What do the screens show for `CCOc1ccc(/C(O)=C2\C(=O)C(=O)N(CCN(C)C)C2c2cccc(OC)c2OC)cc1Cl` (configuration not stated)?
D2 ag-1: 1; D2 antagonist: -6; D2 PAM-1: -35; D2 PAM-2: -4; D2 ag-2: -2

How did O=C1CSC(=Nc2cccc([N+](=O)[O-])c2)N1 do in these assays?
D2 ag-1: 1; D2 antagonist: 43*; D2 PAM-1: -11; D2 PAM-2: -6; D2 ag-2: -6

Results for COc1cc(-c2nnn(CC(=O)Nc3ccc(OC(F)(F)F)cc3)n2)cc(OC)c1OC ?
D2 ag-1: 0; D2 PAM-2: -10

What do the screens show for `COc1cc(NC(=O)CCC(=O)c2cccs2)cc(OC)c1`?
D2 ag-1: -1; D2 antagonist: 8; D2 PAM-1: -13; D2 PAM-2: 1; D2 ag-2: -6

How did Cc1ccccc1C(=O)NC1CC2CCCC(C1)N2Cc1ccccc1 (configuration not stated) do in these assays?
D2 ag-1: -2; D2 antagonist: 71*; D2 PAM-1: 0; D2 PAM-2: -20; D2 ag-2: -6

How did COc1ccc(S(=O)(=O)Cc2ccc(C(=O)N3CCN(Cc4ccccc4)CC3)o2)cc1 do in these assays?
D2 ag-1: 3; D2 antagonist: 0; D2 PAM-1: -3; D2 PAM-2: 6; D2 ag-2: 1

What do the screens show for `Cc1ccc2c(c1)c1c3n2CCN(C(=O)c2cccc(C(F)(F)F)c2)C3CCC1` (configuration not stated)?
D2 ag-1: 1; D2 PAM-2: -3

How did COC(=O)c1ccc(NC(=O)C2CC(=O)OC2c2ccccc2)cc1 (configuration not stated) do in these assays?
D2 ag-1: 0; D2 antagonist: 35*; D2 PAM-1: -6; D2 PAM-2: -15; D2 ag-2: -5

What do the screens show for `O=C(O)c1cnn(-c2nc(-c3cccc([N+](=O)[O-])c3)cs2)c1C(F)(F)F`?
D2 ag-1: 1; D2 antagonist: 31*; D2 PAM-1: 0; D2 PAM-2: -5; D2 ag-2: -1

Results for CN(C)S(=O)(=O)c1ccc(N2CCCC2)c(C(=O)N2CCC(C(N)=O)CC2)c1 ?
D2 ag-1: 0; D2 antagonist: 21; D2 PAM-1: -13; D2 PAM-2: 0; D2 ag-2: -3

Results for CC(=O)Nc1ccc(C(=O)OCC(=O)c2cccc([N+](=O)[O-])c2)cc1 ?
D2 ag-1: 0; D2 antagonist: 17; D2 PAM-1: -7; D2 PAM-2: 6; D2 ag-2: 1

Results for CCOc1ccc(C(=O)NCC(=O)OCc2c(C)noc2C)cc1OCC ?
D2 ag-1: 2; D2 antagonist: 37*; D2 PAM-1: -16; D2 PAM-2: -4; D2 ag-2: -2

Results for CC(C)(C)CC(C)(C)c1ccc(O)c(CN2CCN(CCC#N)CC2)c1 ?
D2 ag-1: 0; D2 antagonist: 4; D2 PAM-1: -19; D2 PAM-2: -4; D2 ag-2: -1

How did Cc1ccccc1Cn1c(=O)n(CCCCC(=O)NCc2ccccc2Cl)c(=O)c2ccccc21 do in these assays?
D2 ag-1: 0; D2 PAM-2: -6

How did O=C(N=C1SC2CS(=O)(=O)CC2N1Cc1ccccc1)C1CC1 (configuration not stated) do in these assays?
D2 PAM-1: -5; D2 ag-2: -3

What do the screens show for `O=C1C(NS(=O)(=O)c2cccs2)=C(N2CCN(Cc3ccccc3)CC2)C(=O)c2ccccc21`?
D2 ag-1: -1; D2 antagonist: 39*; D2 PAM-1: -18; D2 PAM-2: -23; D2 ag-2: 7

How did COCCCNS(=O)(=O)c1ccc2c(c1)OCCO2 do in these assays?
D2 ag-1: 0; D2 antagonist: 34*; D2 PAM-1: -5; D2 PAM-2: 3; D2 ag-2: -2

What do the screens show for `CCOc1cc(CNc2ccc(O)cc2)ccc1OCc1ccc(Cl)cc1Cl`?
D2 ag-1: -1; D2 antagonist: -14; D2 PAM-1: 96*; D2 PAM-2: 8; D2 ag-2: 44*

How did O=C(Nc1c(C(=O)N2CCCCC2)cnn1-c1ccccc1)c1ccccc1F do in these assays?
D2 ag-1: 1; D2 antagonist: -16; D2 PAM-1: -9; D2 PAM-2: 1; D2 ag-2: -3

How did COc1ccc(C(C(=O)NC2CCCCC2)N(C(=O)CCl)c2ccc(C)cc2)cc1 (configuration not stated) do in these assays?
D2 ag-1: 3; D2 antagonist: -5; D2 PAM-1: 15; D2 PAM-2: 2; D2 ag-2: -8

Results for C=CCN1C(=O)CN=C1Nc1ccc(F)cc1 ?
D2 ag-1: 1; D2 antagonist: 54*; D2 PAM-1: -5; D2 PAM-2: -33; D2 ag-2: 0

How did N/C(=N\OC(=O)c1ccc(Cl)cc1[N+](=O)[O-])c1ccccn1 do in these assays?
D2 ag-1: 0; D2 antagonist: 0; D2 PAM-1: 7; D2 PAM-2: 9; D2 ag-2: 63*

What do the screens show for `O=C(O)C1(c2ccccc2)CCN(S(=O)(=O)c2ccc(F)c(F)c2)CC1`?
D2 ag-1: 2; D2 antagonist: -1; D2 PAM-1: 0; D2 PAM-2: 3; D2 ag-2: 2

What do the screens show for `CC(/C=N/NC(=O)c1cccc(F)c1)=C\c1ccccc1`?
D2 ag-1: -1; D2 antagonist: 33*; D2 PAM-1: -18; D2 PAM-2: -38; D2 ag-2: 3

What do the screens show for `CC1CCCCC1NC(=O)C1CCN(c2c3c(nc4ncnn24)CCC3)CC1` (configuration not stated)?
D2 ag-1: -2; D2 antagonist: 34*; D2 PAM-1: 0; D2 PAM-2: -2; D2 ag-2: -4

Results for O=C(COC(=O)C1CCN(c2ccc(C(F)(F)F)cn2)CC1)NCc1cccc(Cl)c1 ?
D2 ag-1: 2; D2 antagonist: 34*; D2 PAM-1: -30; D2 PAM-2: 4; D2 ag-2: -7
